Measured values reported in PubChem BioAssay AID1159580 (chemical genetic matrix, 2015).
“And” between values parts separate entries of the source, which are not always exact repeats. Equal entries are not always repeated. Hit rate of the full screen: of about 5,500 compounds, about 2,000 (36%) were called active. Not shown: some 18% with an inconclusive outcome. No stated cut-off is given here; in the data, active means normalized growth mostly below about 0.91 (no sharp cut-off); inconclusive means no clear call, values can overlap the other calls; inactive means mostly above about 0.92. This is one part of the list.

Test: chemical genetic growth profiling, strain panel (AID 1159580);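 further: tested at 20 µM; growth read once vehicle control cultures reached saturation at 30 °C; 1 = growth at the plate median or of vehicle wells; lower values mean less growth of the strain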
Settings: S. cerevisiae deletion strains, growth OD

Measured: normalized growth

NCC(=O)CCC(=O)O
inactive: locus YAL013W, strain DEP1, hits give low values 1.01 | locus YAL021C, strain ccr4, hits give low values 1 | locus YAL026C, strain drs2, hits give low values 1.01 | locus YAL030W, strain snc1, hits give low values 0.99 | locus YBL061C, strain skt5, hits give low values 0.979 | locus YBR009C, strain hhf1, hits give low values 1.03 | locus YBR021W, strain FUR4, hits give low values 1.04 | locus YBR023C, strain chs3, hits give low values 0.995 | locus YBR171W, strain sec66, hits give low values 0.962 | locus YBR229C, strain ROT2, hits give low values 1.02 | locus YBR231C, strain swc5, hits give low values 0.968 | locus YBR279W, strain paf1, hits give low values 0.997 | locus YCL011C, strain gbp2, hits give low values 1 | locus YCL016C, strain dcc1, hits give low values 0.998 | locus YCL029C, strain bik1, hits give low values 0.995 | locus YCL061C, strain MRC1, hits give low values 0.983 | locus YCL069W, strain vba3, hits give low values 0.989 | locus YCR088W, strain abp1, hits give low values 0.987 | locus YDL005C, strain med2, hits give low values 0.96 | locus YDL035C, strain GPR1, hits give low values 1.02 | locus YDL040C, strain nat1, hits give low values 0.979 | locus YDL074C, strain BRE1, hits give low values 1.02 | locus YDL101C, strain DUN1, hits give low values 1.01 | locus YDL134C, strain PPH21, hits give low values 1.01 | locus YDL185W, strain tfp1, hits give low values 0.994 | locus YDL192W, strain arf1, hits give low values 0.992 | locus YDR001C, strain nth1, hits give low values 0.997 | locus YDR069C, strain doa4, hits give low values 0.979 | locus YDR101C, strain arx1, hits give low values 0.988 | locus YDR137W, strain rgp1, hits give low values 0.979 | locus YDR150W, strain NUM1, hits give low values 1.02 | locus YDR159W, strain sac3, hits give low values 1 | locus YDR162C, strain NBP2, hits give low values 1.01 | locus YDR195W, strain ref2 0.945 | locus YDR297W, strain sur2, hits give low values 0.99 | locus YDR318W, strain mcm21, hits give low values 0.978 | locus YDR334W, strain swr1, hits give low values 0.984 | locus YDR335W, strain msn5, hits give low values 0.995 | locus YDR388W, hits give low values 0.986 | locus YDR392W, strain spt3, hits give low values 1.05 | locus YDR502C, strain sam2, hits give low values 0.995 | locus YEL003W, strain gim4, hits give low values 0.992 | locus YEL037C, strain rad23, hits give low values 0.979 | locus YEL061C, strain CIN8 (second series), hits give low values 0.99 | locus YEL061C, strain CIN8, hits give low values 1.01 | locus YER015W, strain faa2, hits give low values 0.996 | locus YER016W, strain bim1, hits give low values 1.01 | locus YER110C, hits give low values 0.991 | locus YER111C, strain swi4, hits give low values 0.972 | locus YER155C, strain BEM2 (second series), hits give low values 0.955 | locus YER155C, strain BEM2, hits give low values 1.01 | locus YER167W, strain BCK2, hits give low values 1.01 | locus YFR010W, strain ubp6, hits give low values 0.973 | locus YGL078C, strain dbp3, hits give low values 0.99 | locus YGL086W, strain mad1, hits give low values 1 | locus YGL167C, strain pmr1, hits give low values 0.974 | locus YGL173C, strain kem1, hits give low values 0.971 | locus YGL227W, strain vid30, hits give low values 0.988 | locus YGL240W, strain doc1, hits give low values 0.965 | locus YGL248W, strain PDE1, hits give low values 1.01 | locus YGL253W, strain hxk2, hits give low values 1.01 | locus YGR078C, strain PAC10, hits give low values 1.02 | locus YGR135W, strain pre9, hits give low values 0.982 | locus YGR229C, strain SMI1, hits give low values 1.02 | locus YGR252W, strain gcn5, hits give low values 0.975 | locus YHR013C, strain ard1, hits give low values 0.964 | locus YHR027C, strain rpn1, hits give low values 1 | locus YHR030C, strain SLT2, hits give low values 1.01 and 1.03 | locus YHR079C, strain IRE1 (second series), hits give low values 0.982 | locus YHR079C, strain IRE1, hits give low values 1.03 | locus YHR094C, strain hxt1, hits give low values 0.99 | locus YHR129C, strain ARP1, hits give low values 1.01 | locus YHR142W, strain chs7, hits give low values 0.981 | locus YHR200W, strain rpn10, hits give low values 0.99 | locus YIL066C, strain RNR3, hits give low values 1.02 | locus YIL073C, strain SPO22, hits give low values 1.01 | locus YIL125W, strain kgd1, hits give low values 0.997 | locus YIR030C, strain dcg1, hits give low values 0.994 | locus YJL092W, strain hpr5, hits give low values 0.969 | locus YJL095W, strain BCK1 (second series), hits give low values 0.984 | locus YJL095W, strain BCK1, hits give low values 1.01 and 1.03 | locus YJL115W, strain asf1, hits give low values 0.967 | locus YJL129C, strain trk1, hits give low values 0.98 | locus YJL134W, strain LCB3, hits give low values 1.01 | locus YJL154C, strain vps35, hits give low values 0.979 | locus YJL164C, strain tpk1, hits give low values 1 | locus YJL166W, strain qcr8, hits give low values 0.924 | locus YJL168C, strain set2, hits give low values 0.984 | locus YJL187C, strain SWE1 (second series), hits give low values 1.01 | locus YJL187C, strain SWE1, hits give low values 0.982 | locus YJR043C, strain POL32, hits give low values 1.01 | locus YJR066W, strain TOR1, hits give low values 0.986
